Where “and” joins values, the source holds several entries; their conditions need not be identical. Identical values can stand only once. Among all 320,000 compounds or so, about 2,100 (0.66%) were called active. Inconclusive results (about 53%) are left out. Calls come from the whole dose curve; as a rule, active = well fitted inhibition curve with a large enough effect in the signal ratio, with a control signal flat (not every such curve was filed as active); inconclusive = small, poorly fitted or top-dose-only effect, or effect the other way, or a change in a side signal; inactive = flat fitted curve, though single readings scatter; the % refers to the signal ratio. The list comes from a sample in which actives are over-represented; it also holds similar structures and randomly drawn compounds.
experiment: qHTS Assay for Lipid Storage Modulators in Drosophila S3 Cells; details: BODIPY lipid droplet fluorescence, 18-24 h, cells fed with added oleic acid; cell number change: measured here: cell count max response; series mostly up to 46.1 µM; lipid storage change, negative = inhibition: at the top concentration;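 for cell number change: cells counted by Cell Tracker Red CMTPX staining in the red channel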; for lipid storage change, negative = inhibition: % is set by controls: 0 for no effect and ±100 for the full control effect
Outline: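 Drosophila S3 cells got compounds at several concentrations plus oleic acid (400 uM solution). Laser-scanning cytometry with 488 nm excitation read lipid droplets at 500-530 nm and cells at 575-640 nm. Percent activity was relative to 20 uM Triacsin C.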
Potency is the fitted concentration of half-maximal effect.

Row | Compound | lipid storage change, negative = inhibition | cell number change | outcome | Potency
1 | CN(C)C(=O)c1nc2ccc(Cl)cn2c1CNCc1ccccc1OC(F)(F)F | 4.92% (inactive) | -4.39% |  | 
2 | Fc1ccc(-c2csc(-c3cccnc3)n2)cc1F | 14.8% (inactive) |  |  | 
3 | O=C1C2C(c3cccc(/C=C/c4ccccc4)c3)CC=CC2C(c2ccc(C(F)(F)F)cc2)N1Cc1ccccc1 (configuration not stated) | 9.24% (inactive) | -0.28% |  | 
4 | Cc1cccc(Nc2nc(N)c([N+](=O)[O-])c(NCCO)n2)c1 | 0.152% (inactive) | -0.837% |  | 
5 | COc1ccc(NC(=O)CCN2CCCC(C)C2)cc1 (configuration not stated) | 0.0368% (inactive) | 17% |  | 
6 | CCCc1c(O)c2ccccc2[nH]c1=O | 17.1% (inactive) | 3.83% |  | 
7 | CC(CSc1nnnn1-c1ccccc1)Cn1c(N2CCN(C)CC2)nc2c1c(=O)[nH]c(=O)n2C (configuration not stated) | 4.96% (inactive) | -4.1% |  | 
8 | COc1ccc(OC)c(NC(=O)c2cc3n(n2)C(C(F)(F)F)CC(c2ccc4c(c2)OCO4)N3)c1 (configuration not stated) | -0.757% (inactive) | 16.6% |  | 
9 | CN(C)c1ccc(/C=C2\SC(=O)N(CC(O)Cn3c4ccccc4c4ccccc43)C2=O)cc1 (configuration not stated) | 1.45% (inactive) | 1.42% |  | 
10 | CCOc1ccc(C(=O)CCC(=O)N(CC)CC(=O)NCc2cccs2)cc1 |  | 12.9% | inactive | 
11 | COc1ccc(OCC(=O)Nc2ccc(NC(=O)c3cccs3)c(OC)c2)cc1 |  | 10.8% | inactive | 
12 | COc1cc(/C=C2\SC(=S)N(CCC(=O)Nc3cccc(O)c3)C2=O)cc(OC)c1OC |  | 10.2% |  | 3.66 µM (active)
13 | CCc1cccc(NC(=O)c2sc3nc4n(c(=O)c3c2C)CCC4)c1 |  | -22.1% |  | 5.8 µM (active)
14 | COc1cc(Cl)cc(C(=O)O)c1OCC(=O)O | 7.31% (inactive) | 3.53% |  | 
15 | CCOc1ccc2ccccc2c1C(=O)Nc1cc(=O)n(C)c(=O)n1C |  | -14% | inactive | 
16 | O=C(NC1CCN(C(=O)Nc2ccc(F)cc2)CC1)c1ccccc1F |  |  |  | 6.51 µM (active)
17 | CN1C(C(=O)NCc2ccccc2)CC2Cn3c(nc4cc(Cl)c(Cl)cc43)C21 (configuration not stated) | 14.4% (inactive) | 23.6% |  | 
18 | CCOc1ccc(Cn2nnc(C(=O)NCCc3ccc(Cl)cc3)c2N)cc1 |  | 1.29% |  | 18.4 µM (active)
19 | CNC(=O)Nc1cccc(C(F)(F)F)c1 | 10.6% (inactive) | 3.39% |  | 
20 | O=C(NCc1ccco1)C1CCCN1C(=O)Nc1cccc(Cl)c1 (configuration not stated) |  | 3.19% | inactive | 
21 | Cc1cc2c(cc1S(=O)(=O)N1CCN(c3ccccc3)CC1)OCCN2C | 25.3% (inactive) | -3.46% |  | 
22 | COc1ccc(/C=C2/C(=N)N3C(=NC2=O)Sc2cc(S(C)(=O)=O)ccc23)cc1OC | -5.29% (inactive) | 20.5% |  | 
23 | COC(=O)C1=C(C)N(Cc2ccccc2)C(=NCc2cccc(Cl)c2)N[C@H]1c1ccccc1 |  | -18.9% and 6.44% |  | inactive
24 | S=C(NCC1CCCO1)Nc1ccccc1 (configuration not stated) | -17.6% (inactive) | -0.626% |  | 

Row | Compound | lipid storage change, negative = inhibition | cell number change | outcome | Potency
25 | Cc1nc(=O)c(-c2ccccc2)c(C)n1-c1ccc(O)cc1 |  | 0.899% | inactive | 
26 | CCCC[N+](CC#CCO)(CC#Cc1ccccc1)CCCC | 11.3% (inactive) | 24.4% |  | 
27 | COc1ccc(OC)c(CN2CCN(C(=O)CNC(=O)c3ccc(C(C)(C)C)cc3)CC2)c1 |  | -27.4% |  | 1.46 µM (active)
28 | O=C1NC(=O)N(Cc2ccccc2)C1=O | -3.6% (inactive) | -0.926% |  | 
29 | Cc1cc(N/N=C/c2ccc(O)cc2O)nc(N2CCOCC2)n1 | -0.596% (inactive) | -4.63% |  | 
30 | CCCC1(C(=O)OC)NC(c2ccco2)C2C(=O)N(c3ccc(C)cc3)C(=O)C21 (configuration not stated) | 0.487% (inactive) | 3.89% |  | 
31 | NC(=O)c1cc(S(=O)(=O)N2CCN(c3cccc(Cl)c3)CC2)cs1 |  | 14.3% | inactive | 
32 | CCN(CC)C(=O)c1ccc2nc(-c3ccccc3)c(-c3ccccc3)nc2c1 | 15.6% (inactive) | -0.854% |  | 
33 | CN(Cc1ccccc1)C(=O)COC(=O)c1ccc2ccccc2n1 | 8.38% (inactive) | 15.9% |  | 
34 | O=c1[nH]n2cc(-n3cc([N+](=O)[O-])cn3)cnc2c1Br |  |  | inactive | 
35 | Cc1ccc(N2CCN(/N=C/c3ccccc3)CC2)cc1 | -18.6% (inactive) | -1.14% |  | 
36 | C(=N\Nc1ccc(-n2ccnc2)nn1)/c1ccccc1 |  |  | inactive | 
37 | CCn1c2ccccc2c2nc3cc(C(=O)O)ccc3nc21 |  | -24.2% |  | 0.58 µM (active)
38 | CC(C(=O)NC1CCCC1)N(c1ccc(Oc2ccccc2)cc1)S(C)(=O)=O (configuration not stated) | 15.3% (inactive) | 11.4% |  | 
39 | Cc1cc(=S)cc(C)n1CCCO | 0.297% (inactive) | -15.3% |  | 
40 | CCOC(=O)C1(CC2CC2)CCN(C(=O)c2cccnc2C)CC1 | 6.98% (inactive) | 26% |  | 
41 | CN1CCN(C(=O)C2=C[C@@H](c3csc4ccccc34)C[C@@H](OCc3ccc(CO)cc3)O2)CC1 | 6.22% (inactive) | 5.1% |  | 
42 | O=c1c2ccccc2nc(SCc2nc3ccccc3s2)n1CCCO | 0.263% (inactive) | -14.5% |  | 
43 | COc1ccc(NC(=O)CCN2CCCCCC2)cc1 | -1.99% (inactive) | -0.671% |  | 
44 | CC(=O)N1c2ccc(S(=O)(=O)N(C)CC(=O)NC3CCCCC3C)cc2CC1C (configuration not stated) |  |  | inactive | 
45 | CC(O)c1nc2ccc(C(=O)O)cc2[nH]1 (configuration not stated) | -2.22% (inactive) | -0.214% |  | 
46 | CCOC(=O)C1(Cc2ccc(Cl)cc2)CCN(C(=O)c2cc(C)nc(C)n2)CC1 | 0.881% (inactive) | -4.86% |  | 
47 | Cc1ccnc2nc(C(=O)Nc3nc(-c4ccccn4)cs3)nn12 |  | -16% |  | 1.64 µM (active)
48 | CCOC(=S)SCC(=O)Nc1nc(-c2ccccc2)cs1 |  | -22.6% |  | 23.1 µM (active)

Row | Compound | lipid storage change, negative = inhibition | cell number change | outcome | Potency
49 | COc1cccc(C(=O)NCCS(=O)(=O)N2CC(C)CC(C)C2)c1 (configuration not stated) | 27% (inactive) | 28.7% |  | 
50 | COC(c1ccccc1)c1nnc(CCC(=O)N2CCN(C3CCCC3)CC2)o1 (configuration not stated) |  | 22.7% | inactive | 
51 | O=C(CSc1ccc(Cl)cc1)Nn1cnnc1 |  | 7.58% |  | 16.4 µM (active)
52 | CCN(CC)C(c1ccc(F)cc1)c1nnnn1C1CCCCC1 (configuration not stated) | 10.6% (inactive) | -7.83% |  | 
53 | Cc1cc(=O)n2nc(N3CCCC(C(=O)NCc4ccccc4)C3)sc2n1 (configuration not stated) |  | -4.61% | inactive | 
54 | O=C(CCN1C(=O)/C(=C\c2cccs2)SC1=S)Nc1nccs1 | -1.66% (inactive) | -0.135% |  | 
55 | CCCCn1nc2cc(C(=O)N[C@H](C)C3CCCCC3)ccc2c1OCC | -0.499% (inactive) | -12% |  | 
56 | COc1ccc(C(=O)CC2SC(N)=NC2=O)cc1 (configuration not stated) | 16.9% (inactive) | 30% |  | 
57 | COc1ccc(OC)c(CCNC(=O)Cn2cccc2C(=O)c2ccccc2)c1 |  |  | inactive | 
58 | Cc1cc(Oc2ccccc2)nc(NCc2ccccc2)n1 | -16.9% (inactive) | -8.62% |  | 
59 | O=C(NC(=S)NCc1cccnc1)c1cc2ccccc2o1 | 4.99% (inactive) | -19.5% |  | 
60 | CC(C)CCNC(=O)c1cccc(Cl)c1 |  | 19.2% | inactive | 
61 | Cc1ccc(C)c(NC(=O)c2cc[n+](C)cc2)c1 |  | -24.7% | inactive | 
62 | FC(F)(F)c1nnc(-c2ccccc2)nc1N1CCOCC1 |  |  | inactive | 
63 | Cc1cccc(NC(=O)CCC(=O)N2CCOCC2)n1 | 6.69% (inactive) | -0.208% |  | 
64 | O=C(NCc1ccc(F)cc1)C1CCCN1C(=O)Nc1ccc(F)cc1 (configuration not stated) | 10.1% (inactive) | 12.2% |  | 
65 | COc1ccc(S(=O)(=O)N(C)CC(=O)N2CCC(C(N)=O)CC2)cc1 |  | -9.84% |  | 14.6 µM (active)
66 | COc1ccc(Br)cc1CN(C)C(=O)Cc1ccc(OC)c(S(=O)(=O)N2CCOCC2)c1 |  | 30.1% |  | 10.3 µM (active)
67 | O=C(CCN1C(=O)/C(=C\c2ccccc2F)SC1=S)N1CCCCC1 |  | 13.6% | inactive | 
68 | CC(C)(C)C(=O)NCCN1CCN(C(=O)C(C)(C)C)CC1 | 5.31% (inactive) | 3.18% |  | 
69 | CCOc1ccc(CNC2CCCCCCC2)cc1OC | -10.8% (inactive) | -6.56% |  | 
70 | O=C(COc1ccccc1Br)N1CCNC1=O | 10.5% (inactive) | -13% |  | 
71 | O=C1COc2ccc(S(=O)(=O)N3CCN(c4cccc(Cl)c4)CC3)cc2N1 | 8.29% (inactive) | -0.295% |  | 
72 | CCCCNC(=O)COC(=O)c1c2c(nc3ccccc13)CCC2 |  | 1.26% |  | 7.31 µM (active)

Row | Compound | lipid storage change, negative = inhibition | cell number change | outcome | Potency
73 | CCC1CN(C(=O)N2CCC(C(=O)NCCc3ccc(OC)cc3OC)CC2)c2ccccc2O1 (configuration not stated) |  | 1.47% |  | 5.17 µM (active)
74 | OCCC1CN(Cc2nc3c(s2)CCCC3)CCN1Cc1ccccc1 (configuration not stated) |  | 17.4% | inactive | 
75 | Cc1nc2c(sc(=S)n2Cc2ccco2)c(=O)n1CC(=O)Nc1ccccc1Cl |  | 8.56% | inactive | 
76 | O=C(Nc1nccs1)c1ccc(-c2ccc(F)c(Cl)c2)o1 |  | -11.8% |  | 10.3 µM (active)
77 | C/C(=N/NC(=O)c1ccc2nc[nH]c2c1)c1cccs1 | 10.5% (inactive) | 9.11% |  | 
78 | CCOC(=O)c1cc(C)nc(Sc2ccc(C)cc2)c1C#N | 6.61% (inactive) | 3.68% |  | 
79 | O=[N+]([O-])c1cc([N+](=O)[O-])c2cc3ccccc3nc2c1 |  | -20.7% |  | 3.26 µM (active)
80 | CN(C)CC(C)(C)CNS(=O)(=O)c1ccc(Cl)c(Cl)c1 |  | -9.4% |  | 23.1 µM (active)
81 | CCN(CC)C(=O)c1cccc2c1C(=O)c1ccccc1-2 | 9.17% (inactive) | 11.5% |  | 
82 | CCCn1c(N)c(C(=O)CSc2nnc(C3CC3)n2Cc2ccccc2)c(=O)[nH]c1=O | -10.4% (inactive) | 7.78% |  | 
83 | COc1ccccc1OCCNc1cc(N2CCCCC2)ccc1[N+](=O)[O-] | 7.35% (inactive) | 20.1% |  | 
84 | Cc1ccc(NC(=O)N2CCN(C(=O)c3ccco3)CC2)cc1Cl | -0.198% (inactive) | -6.19% |  | 
85 | COc1cc(C)nc(NCc2ccccc2)n1 |  |  | inactive | 
86 | CN(c1ccccc1)S(=O)(=O)c1ccc(C(=O)OCC(=O)N2CCOCC2)cc1 |  |  | inactive | 
87 | CS(=O)(=O)c1ccccc1C(=O)N(CCc1ccccc1)Cc1ccccc1 | -1.63% (inactive) | -4.69% |  | 
88 | Cc1ccc(C)c(NC(=O)c2ccc[n+](Cc3ccc([N+](=O)[O-])cc3)c2)c1 | -3.16% (inactive) | 11.2% |  | 
89 | COc1cccc(CC(NC(C)=O)C(=O)NC2CCN(C(=O)Nc3ccc(C)cc3)CC2)c1 (configuration not stated) | -17.2% (inactive) | -3.63% |  | 
90 | O=C(Cc1ncc(C(F)(F)F)cc1Cl)NNc1cccc(F)n1 | -0.459% (inactive) | 2.59% |  | 
91 | CCOc1ccc(NC(=NCc2ccc3c(c2)OCO3)SC2CC(=O)N(c3ccc(OCC)cc3)C2=O)cc1 (configuration not stated) | -5.4% (inactive) | 1.82% |  | 
92 | O=C(Cc1c(Cl)cccc1Cl)Nc1ccc(S(=O)(=O)Nc2ncccn2)cc1 | -17.5% (inactive) | 17.5% |  | 
93 | Cc1ccc2c(c1)S/C(=C/c1ccc[n+](CCO)c1)N2C | -3.25% (inactive) | 5.41% |  | 

From PubChem BioAssay AID2685 (National Center for Advancing Translational Sciences (NCATS), 2010)
